Data taken from PubChem BioAssay.
The source made the active and inactive calls.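 How the source made its calls, unless noted: active means inhibition at or above 50% at 10 µM; inactive means inhibition below 50%.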

What was measured:
[1] = inhibitors of TNFa-induced NFkB p65 translocation, primary screen, imaging, HUVEC, MLSMR starter and 10KST1 sets (AID 438;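 active means inhibition above 20% together with a positive visual image hit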;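 further: compound added about 3h40 before a 20 min TNFalpha stimulation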;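 on inhibition: signal is the nuclear over cytoplasmic p65 intensity ratio per well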); conditions: HUVEC TNFa-induced p65 nuclear translocation; cell count: measured here: nuclei count (cytotoxicity indicator), at 2.08 µM; inhibition: at 2 µM, stronger effect = higher value, 0% TNFa-plus-vehicle, 100% no-TNFa wells
[2] = reduction of polyQ htt aggregates in cells – imaging, exon1htt(103Q)mCFP cells, high-content imaging, primary screen (AID 483;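 active means visual image review flags a hit and inhibition of aggregation exceeds 20%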;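 further: compound exposure lasted 3 days before fixation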;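 on nuclei count: percent of the per-plate median nuclei count of sample wells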); conditions: exon1htt(103Q)mCFP cell line, aggregate imaging, at 2 µM; inhibition of aggregation: stronger effect = higher value; nuclei count: measured here: cell count, toxicity
[3] = endothelial E-selectin expression blockers – imaging, HUVEC, immunofluorescence, MLSMR starter and 10KST1 sets, primary screen (AID 487;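 active means visually confirmed hit in the image check and inhibition above 20%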;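 on inhibition: signal is fraction of cell area covered by stained E-selectin grains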;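 on nuclei count: 100% = median nuclei count of all wells on the same plate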); conditions: HUVEC TNFalpha-induced E-selectin immunofluorescence imaging, at 2 µM; inhibition: stronger effect = higher value; nuclei count: measured here: cell number, toxicity
[4] = biological target: Voltage-gated potassium channel subunit beta-2 (Rattus norvegicus) (UniProt P62483); assay: inhibitors of rat Kvbeta2 reductase activity – biochemical, NADPH fluorescence, primary screen (AID 622;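 active means fluorescence slope higher than the sample average by over 3 SD, cut at about -0.22 in these data, passing the limit was not always enough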;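 further: slope of raw intensity against log time taken from 70 to 1610 s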); conditions: recombinant KvBeta, 4-cyanobenzaldehyde reduction, at 10 µM, stronger effect = higher value
[5] = biological target: Voltage-gated potassium channel subunit beta-2 (Rattus norvegicus) (UniProt P62483); assay: enhancers of rat Kvbeta2 NADPH turnover – biochemical, NADPH fluorescence, primary screen (AID 623;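 active means NADPH fluorescence slope more negative than the mean of all samples by about 3 SD, 99.7% confidence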;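 further: fluorescence intensity change per second fitted from 20 to 320 s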); conditions: Recombinant KvBeta, NADPH fluorescence decrease slope, 10 min; at 10 µM; stronger effect = lower value
[6] = biological target: Alpha-2C adrenergic receptor (Homo sapiens) (UniProt P18825); assay: compounds altering alpha2C-coupled GIRK flux – cell-based, HEK293 alpha2C/GIRK1/2, thallium flux, primary screen (AID 624;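 active means fluorescence slope after compound addition differing from the mean of all screened samples at 99.7% confidence, in either direction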;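 further: slope of fluorescence ratio to pre-addition baseline per second over 15 to 24 s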); conditions: thallium flux BTC fluorescence, at 10 µM, actives lie on both sides
[7] = blockers of RIG-like receptor reporter activation – cell-based, Sendai virus stimulus, luciferase, 10K MLSCN set, TLR/RLR signaling modifier project, primary screen (AID 602276); conditions: HEK293 RL24 IRF3 luciferase reporter, at 10 µM, stronger effect = higher value;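 further: firefly luciferase from ISG56 promoter only with Renilla not read in this screen; 0% = Sendai virus plus DMSO and 100% = medium plus DMSO without virus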
[8] = TLR3 IRF3 reporter activation blockers – cell-based, poly I:C stimulus, luciferase, 10K MLSCN set, primary screen (AID 602277;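 active means inhibition of the reporter signal at or above 50%; inactive means inhibition below 50%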); conditions: HEK293-TLR3 RL24 IRF3 luciferase reporter, at 10 µM, stronger effect = higher value

Alpha-2C adrenergic receptor (Homo sapiens), sequence (P18825 whole entry, looked up): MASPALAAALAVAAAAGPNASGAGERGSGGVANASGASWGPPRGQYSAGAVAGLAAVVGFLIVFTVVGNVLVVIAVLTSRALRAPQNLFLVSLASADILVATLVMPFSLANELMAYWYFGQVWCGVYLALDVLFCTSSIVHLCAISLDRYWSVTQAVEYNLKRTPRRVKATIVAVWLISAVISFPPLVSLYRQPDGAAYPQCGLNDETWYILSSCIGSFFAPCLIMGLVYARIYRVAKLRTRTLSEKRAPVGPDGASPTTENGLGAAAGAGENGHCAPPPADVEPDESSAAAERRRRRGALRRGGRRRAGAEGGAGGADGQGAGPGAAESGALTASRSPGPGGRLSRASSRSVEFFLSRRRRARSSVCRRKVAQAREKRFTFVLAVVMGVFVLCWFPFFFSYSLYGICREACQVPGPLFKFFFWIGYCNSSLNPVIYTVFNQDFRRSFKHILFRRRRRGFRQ
Voltage-gated potassium channel subunit beta-2 (Rattus norvegicus), sequence (P62483 whole entry, looked up): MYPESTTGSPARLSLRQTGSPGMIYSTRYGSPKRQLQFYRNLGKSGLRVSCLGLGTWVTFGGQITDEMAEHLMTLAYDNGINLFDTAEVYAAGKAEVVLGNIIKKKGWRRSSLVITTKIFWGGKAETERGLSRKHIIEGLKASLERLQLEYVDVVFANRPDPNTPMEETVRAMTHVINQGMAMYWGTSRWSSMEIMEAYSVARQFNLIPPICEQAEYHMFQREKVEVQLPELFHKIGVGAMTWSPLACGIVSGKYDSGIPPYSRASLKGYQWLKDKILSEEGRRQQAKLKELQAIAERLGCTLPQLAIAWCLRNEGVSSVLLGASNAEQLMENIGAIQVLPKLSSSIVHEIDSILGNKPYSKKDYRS

Cc1nnc(SCc2nc3ccccc3s2)n1-c1ccccc1
cell count [1]: 394 | inhibition [1]: -1% (inactive) | inhibition of aggregation [2]: -14.1% (inactive) | nuclei count [2]: 83.9% | inhibition [3]: -324% (inactive) | nuclei count [3]: 153% | fluorescence slope [4]: -0.317 (inactive) | NADPH fluorescence slope [5]: 7.5e-06 (inactive) | slope [6]: 0.005 (inactive) | inhibition [7]: 13.8% (inactive) | inhibition [8]: -17.5% (inactive)

Cc1noc(C)c1COC(=O)c1ccccc1Oc1ccccc1
cell count [1]: 583 | inhibition [1]: -25.6% (inactive) | inhibition of aggregation [2]: -12% (inactive) | nuclei count [2]: 106% | inhibition [3]: -22.7% (inactive) | nuclei count [3]: 146% | fluorescence slope [4]: -0.627 (inactive) | NADPH fluorescence slope [5]: -3.8e-07 (inactive) | slope [6]: 0.00533 (inactive) | inhibition [7]: 4.67% (inactive) | inhibition [8]: 22.4% (inactive)

CCOC(=O)C1=C(O)CCn2c1nc1ccccc12
cell count [1]: 376 | inhibition [1]: 2% (inactive) | inhibition of aggregation [2]: 14.2% (inactive) | nuclei count [2]: 56.5% | inhibition [3]: -214% (inactive) | nuclei count [3]: 98.6% | fluorescence slope [4]: -0.504 (inactive) | NADPH fluorescence slope [5]: -0.000164 (inactive) | slope [6]: 0.005 (inactive) | inhibition [7]: 9.43% (inactive) | inhibition [8]: -0.0537% (inactive)

CC(C)OC(=O)CCCCCN1C(=O)CSC1=S
cell count [1]: 448 | inhibition [1]: -9.2% (inactive) | inhibition of aggregation [2]: -5.3% (inactive) | nuclei count [2]: 80.5% | inhibition [3]: -93.7% (inactive) | nuclei count [3]: 114% | fluorescence slope [4]: -0.539 (inactive) | NADPH fluorescence slope [5]: -1.3e-05 (inactive) | slope [6]: 0.00459 (inactive) | inhibition [7]: 1.67% (inactive) | inhibition [8]: -4.31% (inactive)

CCS(=O)(=O)N1CCCC(C(=O)NCc2cccc(OC)c2)C1 (centres undefined)
cell count [1]: 722 | inhibition [1]: -5.5% (inactive) | inhibition of aggregation [2]: -59.8% (inactive) | nuclei count [2]: 105% | inhibition [3]: -66.4% (inactive) | nuclei count [3]: 116% | fluorescence slope [4]: -0.617 (inactive) | NADPH fluorescence slope [5]: -1.9e-05 (inactive) | slope [6]: 0.00403 (inactive) | inhibition [7]: -3.96% (inactive) | inhibition [8]: 3.19% (inactive)

CCOc1ccc(NC(=O)C(C)Sc2nnc(C)n2C)cc1 (centres undefined)
cell count [1]: 574 | inhibition [1]: -9.5% (inactive) | inhibition of aggregation [2]: 19.3% (inactive) | nuclei count [2]: 74.5% | inhibition [3]: -33.5% (inactive) | nuclei count [3]: 119% | fluorescence slope [4]: -0.591 (inactive) | NADPH fluorescence slope [5]: -1.5e-05 (inactive) | slope [6]: 0.00656 (inactive) | inhibition [7]: -2.49% (inactive) | inhibition [8]: 20.8% (inactive)

CC(C)(CSc1nncn1N)NS(=O)(=O)c1ccc(Cl)cc1
cell count [1]: 690 | inhibition [1]: -4.4% (inactive) | inhibition of aggregation [2]: 11.7% (inactive) | nuclei count [2]: 58.2% | inhibition [3]: -17.3% (inactive) | nuclei count [3]: 108% | fluorescence slope [4]: -0.447 (inactive) | NADPH fluorescence slope [5]: -4.4e-05 (inactive) | slope [6]: 0.00436 (inactive) | inhibition [7]: -0.22% (inactive) | inhibition [8]: 4% (inactive)

O=c1sc(Nc2ccccc2)nc2ccsc12
cell count [1]: 323 | inhibition [1]: -9.8% (inactive) | inhibition of aggregation [2]: -0.2% (inactive) | nuclei count [2]: 91.4% | inhibition [3]: -36.8% (inactive) | nuclei count [3]: 122% | fluorescence slope [4]: -0.334 (inactive) | NADPH fluorescence slope [5]: -2.1e-05 (inactive) | slope [6]: 0.00308 (inactive) | inhibition [7]: -17.1% (inactive) | inhibition [8]: -57.8% (inactive)

COc1cccc(-c2nc3n(n2)C(c2cccs2)C(C(=O)Nc2cccnc2)=C(C)N3)c1 (centres undefined)
cell count [1]: 735 | inhibition [1]: -20.1% (inactive) | inhibition of aggregation [2]: 30.4% (inactive) | nuclei count [2]: 111% | inhibition [3]: -65.8% (inactive) | nuclei count [3]: 113% | fluorescence slope [4]: -0.365 (inactive) | NADPH fluorescence slope [5]: 1.9e-05 (inactive) | slope [6]: 0.00588 (inactive) | inhibition [7]: 22.3% (inactive) | inhibition [8]: 32.8% (inactive)

Cc1cccc2c(=O)oc(-c3ccc4c(c3)C(=O)N(CC3CCCO3)C4=O)nc12 (centres undefined)
cell count [1]: 349 | inhibition [1]: 1.9% (inactive) | inhibition of aggregation [2]: -22.2% (inactive) | nuclei count [2]: 107% | inhibition [3]: -6.3% (inactive) | nuclei count [3]: 58.4% | fluorescence slope [4]: -0.521 (inactive) | NADPH fluorescence slope [5]: 2.4e-05 (inactive) | slope [6]: 0.0053 (inactive) | inhibition [7]: 16.1% (inactive) | inhibition [8]: 14.4% (inactive)

N#CC1=C(SCC(=O)NC2CCCCC2)NC(=O)CC1c1ccco1 (centres undefined)
cell count [1]: 709 | inhibition [1]: -7.8% (inactive) | inhibition of aggregation [2]: -1.4% (inactive) | nuclei count [2]: 62% | inhibition [3]: -10.6% (inactive) | nuclei count [3]: 102% | fluorescence slope [4]: -0.525 (inactive) | NADPH fluorescence slope [5]: -5.1e-05 (inactive) | slope [6]: 0.00537 (inactive) | inhibition [7]: 10.9% (inactive) | inhibition [8]: 14% (inactive)

C=CCn1c(SCc2ccc(C#N)cc2)nnc1-c1cccc(Cl)c1
cell count [1]: 397 | inhibition [1]: -11.3% (inactive) | inhibition of aggregation [2]: 10.7% (inactive) | nuclei count [2]: 95.4% | inhibition [3]: -62.4% (inactive) | nuclei count [3]: 187% | fluorescence slope [4]: -0.421 (inactive) | NADPH fluorescence slope [5]: -4.1e-05 (inactive) | slope [6]: 0.00297 (inactive) | inhibition [7]: 11.7% (inactive) | inhibition [8]: 35.5% (inactive)

COc1ccc(C2C(C(=O)c3sc(C)nc3C)=C(O)C(=O)N2CCN(C)C)cc1OC (centres undefined)
cell count [1]: 539 | inhibition [1]: 13.4% (inactive) | inhibition of aggregation [2]: -5.5% (inactive) | nuclei count [2]: 96.8% | inhibition [3]: 10.8% (inactive) | nuclei count [3]: 103% | fluorescence slope [4]: -0.6 (inactive) | NADPH fluorescence slope [5]: -7.9e-05 (inactive) | slope [6]: 0.0037 (inactive) | inhibition [7]: -1.16% (inactive) | inhibition [8]: 4.66% (inactive)

CCOC(=O)c1c(NC(=O)COC(=O)c2c(C)noc2C)sc2c1CCC2
cell count [1]: 231 | inhibition [1]: 7.8% (inactive) | inhibition of aggregation [2]: 29.9% (inactive) | nuclei count [2]: 103% | inhibition [3]: -101% (inactive) | nuclei count [3]: 109% | fluorescence slope [4]: -0.472 (inactive) | NADPH fluorescence slope [5]: -1.1e-05 (inactive) | slope [6]: 0.0054 (inactive) | inhibition [7]: 14.6% (inactive) | inhibition [8]: 21.3% (inactive)
